Over roughly 33,000 sequences, “e-score” has its median near -0.05; the highest 2% begin near 0.38. For the sample, the highest values were picked, then their nearest neighbours and some sequences at random.

The record followed here is article PMC10668032, “Altered binding affinity of SIX1-Q177R correlates with enhanced WNT5A and WNT pathway effector expression in Wilms tumor”.

For this test, the target named is T1, SIX1-Q177R homeodomain (human, UniProt Q15475 108-198, Q177R).
T1 sequence: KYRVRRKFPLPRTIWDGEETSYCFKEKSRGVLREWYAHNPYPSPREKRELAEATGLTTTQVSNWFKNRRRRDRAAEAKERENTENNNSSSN
The test can be described thus: universal protein binding microarray; Universal all-10-mer PBM (8x60K, AMADID 030236), 300 nM GST-tagged protein, Alexa Fluor 488 anti-GST; buffer, salt, pH and temperature not stated (as in Berger); high values mean tight binding. The conditions noted are these: protein: ivt; tags: N-terminal GST; dsDNA, one strand shown. A digest of the protocol:
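GST-tagged homeodomains were made by in vitro transcription/translation and quantified by anti-GST western blot against a recombinant GST standard curve. They were applied in duplicate at 300 nM final concentration to universal 'all 10-mer' protein binding microarrays (8×60K format). Binding was quantified as 8-mer E-scores with the Universal PBM Analysis Suite.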
GGTGCTAC: the binding signal stood at 0.183 ± 0.00715 E-score.
For AAACCCCC, the binding signal was 0.24 ± 0.0528 E-score.
Under CGGGGTTC stands 0.201 ± 0.0287 E-score.
For GGTGACAC, the binding signal was found to be 0.4718 ± 0.00406 E-score.
Under ACATACAC stands 0.421 ± 0.012 E-score; under GTGCGCAC, 0.175 ± 0.0735 E-score; under GAATAACA, 0.151 ± 0.00831 E-score.
For the sequence AATGCACC, the binding signal was 0.162 ± 0.026 E-score.
As to CCGCCCCA, the binding signal was 0.239 ± 0.0124 E-score.
The same measure for ATACACTA: 0.364 ± 0.0337 E-score; for AGGAGTAT: 0.168 ± 0.0487 E-score.
AGCACCCA: the binding signal was determined as 0.159 ± 0.0296 E-score.
Under GGCTACGA stands 0.196 ± 0.00863 E-score; under ACACGTTC, 0.276 ± 0.0481 E-score; under GATACACC, 0.469 ± 0.00549 E-score.
As to CCTACGCA, the binding signal came out at 0.17 ± 0.0129 E-score.
Consider AATGGTGT, for which the binding signal is 0.4746 ± 0.00144 E-score.
Under CACTCGTA stands 0.152 ± 0.0172 E-score; under AGGACACT, 0.3795 ± 0.00235 E-score; under GTCCGACA, 0.217 ± 0.042 E-score.
The same measure for GACACGGC: 0.427 ± 0.0135 E-score.
Regarding ATACGGGG, the binding signal amounted to 0.171 ± 0.0145 E-score.
Under CAGCCGAC stands 0.196 ± 0.0242 E-score; under CAAACTAG, 0.152 ± 0.0273 E-score.
Consider CACCGGTG, for which the binding signal was 0.418 ± 0.0109 E-score.
Under GACCCCTA stands 0.203 ± 0.0141 E-score; under CGCGACCC, 0.169 ± 0.0418 E-score; under AACACCGG, 0.4831 ± 0.000693 E-score.
Under AACACCCT stands 0.4609 ± 0.00173 E-score.
The same measure for AAACACTC: 0.321 ± 0.0305 E-score; for CACCACGG: 0.226 ± 0.00882 E-score; for ACACGAGC: 0.3292 ± 0.0011 E-score.
With CTCGGGTA, the binding signal turned out to be 0.168 ± 0.0141 E-score.
As for CGCGTGTC, the binding signal was 0.414 ± 0.00637 E-score.
CACTAAAC: the binding signal was determined as 0.195 ± 0.0243 E-score.
As to AGGGGTAT, the binding signal came to 0.3 ± 0.0125 E-score.
The same measure for CACTACGA: 0.191 ± 0.00718 E-score; for ACCTACCC: 0.252 ± 0.0152 E-score.
Turning to CCGAACAC, the binding signal is 0.4236 ± 0.00158 E-score.
The same measure for GATCCCCA: 0.267 ± 0.0387 E-score; for GGTGCATA: 0.195 ± 0.0199 E-score; for AGAGCGTG: 0.189 ± 0.00653 E-score.
Turning to AACGTGTG, the binding signal is 0.154 ± 0.0123 E-score.
Under GGGTGATA stands 0.218 ± 0.0149 E-score.
Under GACACTGC stands 0.4326 ± 0.00138 E-score; under CTGCACCC, 0.209 ± 0.0458 E-score; under AACCCGGG, 0.244 ± 0.0275 E-score.
The same measure for AATAGGGG: 0.171 ± 0.0238 E-score; for ACGACACA: 0.273 ± 0.0776 E-score; for CCCCACAG: 0.172 ± 0.025 E-score.
For the sequence GTAGGGTA, the binding signal stood at 0.193 ± 0.0286 E-score.
Under ACACTGAT stands 0.374 ± 0.00694 E-score.
Take ACCGAATA: the binding signal was found to be 0.155 ± 0.00809 E-score.
For the sequence AGGATACC, the binding signal was determined as 0.337 ± 0.0124 E-score.
Turning to CGCACCCG, the binding signal amounted to 0.245 ± 0.0361 E-score.
The same measure for TACACGCA: 0.406 ± 0.0157 E-score; for ACGTGTAC: 0.387 ± 0.0177 E-score; for TCTAGACA: 0.155 ± 0.0039 E-score.
For the sequence AGGGTGCA, the binding signal is 0.265 ± 0.0337 E-score.
Under CATGATAC stands 0.287 ± 0.0236 E-score; under GAGTGTGA, 0.29 ± 0.0218 E-score; under GACACGAC, 0.436 ± 0.00629 E-score.
The same measure for CACTAGTC: 0.208 ± 0.0318 E-score; for CACCCGGC: 0.36 ± 0.0229 E-score; for ACAACACG: 0.358 ± 0.0104 E-score.
The same measure for CAAAATAC: 0.162 ± 0.0251 E-score.
As for CAAGGACA, the binding signal was determined as 0.194 ± 0.0363 E-score.
The same measure for AGAAGGGG: 0.223 ± 0.00875 E-score.
The same measure for GGGATACA: 0.234 ± 0.00449 E-score.
The same measure for CCTTTACA: 0.242 ± 0.0698 E-score; for CCGTGCAC: 0.198 ± 0.0196 E-score.
CAGGCAGG: the binding signal came out at 0.186 ± 0.0165 E-score.
The same measure for ACGGGAGT: 0.186 ± 0.00625 E-score.
With CAACCGTG, the binding signal came out at 0.187 ± 0.0215 E-score.
The same measure for CGAGTCGA: 0.151 ± 0.006 E-score.
The same measure for CACTCATA: 0.195 ± 0.0111 E-score; for AGTACCCG: 0.154 ± 0.00938 E-score; for CACACGCG: 0.296 ± 0.0321 E-score.
With CGTGTCGC, the binding signal was 0.44 ± 0.0199 E-score.
The same measure for ATACCGGA: 0.178 ± 0.0104 E-score.
As for GGGGTACA, the binding signal is 0.329 ± 0.00694 E-score.
Under TACACACA stands 0.259 ± 0.0395 E-score.
As for CACCGCCG, the binding signal came to 0.375 ± 0.0128 E-score.
Under AACGGTGT stands 0.4669 ± 0.000509 E-score.
In the case of CACGAGTG, the binding signal amounted to 0.317 ± 0.0328 E-score.
Under ACCGCGTG stands 0.246 ± 0.00416 E-score.
